Among all 5,500 compounds or so, about 2,000 (36%) were called active. About 18% were inconclusive and are not listed. Cut-off read from the data, not from the text of the source: active = normalized growth mostly below about 0.91 (no sharp cut-off); inconclusive = no clear call, values can overlap the other calls; inactive = mostly above about 0.92. The list shows a part of the results.
Assay: chemical genetic growth profiling, strain panel (AID 1159580);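 note: tested at 20 µM; growth read once vehicle control cultures reached saturation at 30 °C; 1 = growth at the plate median or of vehicle wells; lower values mean less growth of the strain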
Conditions: S. cerevisiae deletion strains, growth OD
[1] = locus YCL061C, strain MRC1, stronger effect = lower value
[2] = locus YJL187C, strain SWE1, stronger effect = lower value

Measured: normalized growth

CCCCCCc1cc2c(C)cc(=O)oc2cc1O
active: locus YBR229C, strain ROT2, stronger effect = lower value 0.895 | locus YHR087W, strain rtc3, stronger effect = lower value 0.725 | locus YJR075W, strain HOC1, stronger effect = lower value 0.888 | locus YLR039C, strain RIC1, stronger effect = lower value 0.721 | locus YLR262C, strain YPT6, stronger effect = lower value 0.782
inactive: locus YAL013W, strain DEP1, stronger effect = lower value 0.979 | [1] 0.968 | locus YDL101C, strain DUN1, stronger effect = lower value 1.02 | locus YDL134C, strain PPH21, stronger effect = lower value 0.976 | locus YDR150W, strain NUM1, stronger effect = lower value 0.996 | locus YEL061C, strain CIN8, stronger effect = lower value 0.966 | locus YGR078C, strain PAC10, stronger effect = lower value 0.996 | locus YGR229C, strain SMI1, stronger effect = lower value 0.976 | locus YHR030C, strain SLT2, stronger effect = lower value 0.922 | [2] 0.938 | locus YJR043C, strain POL32, stronger effect = lower value 1.03 | locus YKL190W, strain CNB1, stronger effect = lower value 0.959 | locus YLR058C, strain SHM2 (second series), stronger effect = lower value 0.981 | locus YLR085C, strain ARP6, stronger effect = lower value 0.864 | locus YML094W, strain GIM5, stronger effect = lower value 0.918 | locus YMR219W, strain ESC1, stronger effect = lower value 0.973 | locus YMR263W, strain SAP30, stronger effect = lower value 0.976 | locus YMR307W, strain GAS1, stronger effect = lower value 0.803 | locus YNL153C, strain GIM3, stronger effect = lower value 0.965 | locus YNL298W, strain CLA4 (second series), stronger effect = lower value 0.942 | locus YNL322C, strain KRE1, stronger effect = lower value 0.989 | locus YNR030W, strain Alg12, stronger effect = lower value 0.927 | locus YOL006C, strain TOP1, stronger effect = lower value 0.863 | locus YPL055C, strain LGE1, stronger effect = lower value 0.896 | locus YPL241C, strain CIN2, stronger effect = lower value 0.932 | locus YPR135W, strain CTF4, stronger effect = lower value 0.792

Cc1cc(=O)oc2cc(O)cc(O)c12
inactive: locus YAL021C, strain ccr4, stronger effect = lower value 0.968 | locus YAL026C, strain drs2, stronger effect = lower value 0.96 | locus YAL030W, strain snc1, stronger effect = lower value 0.952 | locus YBL061C, strain skt5, stronger effect = lower value 0.958 | locus YBR009C, strain hhf1, stronger effect = lower value 0.949 | locus YBR023C, strain chs3, stronger effect = lower value 0.949 | locus YBR171W, strain sec66, stronger effect = lower value 0.965 | locus YBR231C, strain swc5, stronger effect = lower value 0.975 | locus YBR279W, strain paf1, stronger effect = lower value 0.969 | locus YCL011C, strain gbp2, stronger effect = lower value 0.95 | locus YCL016C, strain dcc1, stronger effect = lower value 0.966 | [1] 0.983 | locus YCL069W, strain vba3, stronger effect = lower value 0.965 | locus YCR088W, strain abp1, stronger effect = lower value 0.958 | locus YDL005C, strain med2, stronger effect = lower value 0.961 | locus YDL040C, strain nat1, stronger effect = lower value 0.958 | locus YDR001C, strain nth1, stronger effect = lower value 0.957 | locus YDR069C, strain doa4, stronger effect = lower value 0.941 | locus YDR137W, strain rgp1, stronger effect = lower value 0.962 | locus YDR159W, strain sac3, stronger effect = lower value 0.932 | locus YDR195W, strain ref2 0.925 | locus YDR297W, strain sur2, stronger effect = lower value 0.96 | locus YDR334W, strain swr1, stronger effect = lower value 0.948 | locus YDR335W, strain msn5, stronger effect = lower value 0.978 | locus YDR392W, strain spt3, stronger effect = lower value 0.938 | locus YEL003W, strain gim4, stronger effect = lower value 0.978 | locus YEL037C, strain rad23, stronger effect = lower value 0.929 | locus YEL061C, strain CIN8 (second series), stronger effect = lower value 0.951 | locus YER015W, strain faa2, stronger effect = lower value 0.998 | locus YER016W, strain bim1, stronger effect = lower value 0.965 | locus YER111C, strain swi4, stronger effect = lower value 0.949 | locus YER155C, strain BEM2 (second series), stronger effect = lower value 0.932 | locus YFR010W, strain ubp6, stronger effect = lower value 0.943 | locus YGL167C, strain pmr1, stronger effect = lower value 0.943 | locus YGL173C, strain kem1, stronger effect = lower value 0.97 | locus YGL227W, strain vid30, stronger effect = lower value 0.95 | locus YGL240W, strain doc1, stronger effect = lower value 0.971 | locus YGL253W, strain hxk2, stronger effect = lower value 0.995 | locus YHR013C, strain ard1, stronger effect = lower value 0.948 | locus YHR027C, strain rpn1, stronger effect = lower value 0.964 | locus YHR142W, strain chs7, stronger effect = lower value 0.94 | locus YJL092W, strain hpr5, stronger effect = lower value 0.969 | locus YJL095W, strain BCK1 (second series), stronger effect = lower value 0.974 | locus YJL115W, strain asf1, stronger effect = lower value 0.958 | locus YJL129C, strain trk1, stronger effect = lower value 0.946 | locus YJL154C, strain vps35, stronger effect = lower value 0.971 | locus YJL164C, strain tpk1, stronger effect = lower value 0.978 | locus YJL166W, strain qcr8, stronger effect = lower value 0.983 | [2] 0.968 | locus YKL160W, strain elf1, stronger effect = lower value 0.981 | locus YKR026C, strain gcn3, stronger effect = lower value 0.944 | locus YKR091W, strain srl3, stronger effect = lower value 0.962 | locus YLL001W, strain dnm1, stronger effect = lower value 0.948 | locus YLL026W, stronger effect = lower value 0.97 | locus YLL041C, strain sdh2, stronger effect = lower value 0.977 | locus YLR027C, strain aat2, stronger effect = lower value 0.945 | locus YLR221C, strain rsa3, stronger effect = lower value 0.977 | locus YLR258W, strain gsy2, stronger effect = lower value 0.966 | locus YLR262C, strain YPT6 (second series), stronger effect = lower value 0.977 | locus YLR320W, strain mms22, stronger effect = lower value 0.962 | locus YLR342W, strain FKS1, stronger effect = lower value 0.958 | locus YLR357W, strain rsc2, stronger effect = lower value 0.939 | locus YLR370C, strain arc18, stronger effect = lower value 0.932 | locus YLR384C, strain iki3, stronger effect = lower value 0.957 | locus YML120C, strain ndi1, stronger effect = lower value 0.954 | locus YMR058W, strain fet3, stronger effect = lower value 0.967 | locus YMR125W, strain sto1, stronger effect = lower value 0.935 | locus YMR129W, stronger effect = lower value 0.969 | locus YMR205C, strain PFK2, stronger effect = lower value 0.932 | locus YMR231W, strain pep5, stronger effect = lower value 1 | locus YNL071W, strain lat1, stronger effect = lower value 0.972 | locus YNL209W, strain ssb2, stronger effect = lower value 0.965 | locus YNL248C, strain rpa49, stronger effect = lower value 0.996 | locus YNL322C, strain KRE1 (second series), stronger effect = lower value 0.95 | locus YNR049C, strain mso1, stronger effect = lower value 0.954 | locus YOR001W, strain rrp6, stronger effect = lower value 0.979 | locus YOR070C, strain gyp1, stronger effect = lower value 0.973 | locus YOR080W, strain dia2, stronger effect = lower value 0.965 | locus YOR083W, strain WHI5, stronger effect = lower value 0.988 | locus YOR106W, strain vam3, stronger effect = lower value 0.964 | locus YOR265W, strain rbl2, stronger effect = lower value 0.976 | locus YOR270C, strain vph1, stronger effect = lower value 0.894 | locus YOR290C, strain snf2, stronger effect = lower value 0.939 | locus YPL051W, strain arl3, stronger effect = lower value 0.982 | locus YPL078C, strain atp4, stronger effect = lower value 0.969 | locus YPL106C, strain sse1, stronger effect = lower value 0.927 | locus YPL240C, strain hsp82, stronger effect = lower value 0.985
